Screens as filed in PubChem BioAssay.
This is a sample that favours compounds with a hit; in the whole collection about 3.1% have one here.
HIF-2a block – HIF-2a inhibition; 786-0 RCC cells HIF-2a reporter, luciferase luminescence, overnight; inhibition, % at 18.8 µM; hit rate 0.72% among 360,000;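 active = inhibition of the luminescence signal of 40% or more relative to plate controls, in a single-dose primary screen at 18.75 µM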
KKLEB cytotox – counter-screen for CF NF-kB inhibitors: cytotoxicity. KKLEB CF airway cells viability, ATPlite luminescence, overnight; stronger effect = lower value; cells stimulated with P. aeruginosa culture filtrate. activity change (cytotoxicity), % at 5 µM. hit rate 0.36% among 360,000;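 active = corrected activity change at or below -50% at 5 µM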
TRAIL sens C8 – caspase-8 TRAIL sensitization; hit rate 1% among 360,000; NB7+C8 cells + TRAIL, ATPlite viability luminescence; inhibition (viability loss, TRAIL sensitization), % at 10 µM;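 active = compounds causing at least 50% loss of cell viability in the single-dose screen, relative to plate controls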
PPC-1+TRAIL kill – compounds killing PPC-1 cancer cells with TRAIL present (potentiator screen, no TRAIL-free arm); AID 1443; cell killing (% activity), % at 4 µM or 5 µM; hit rate 0.41% among 220,000; PPC-1 cells + TRAIL, ATPLite viability luminescence;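 active = cell killing above 50% in the first pass at 4 µM, then a duplicate retest at 5 µM averaging 50% or more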;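 note: plate controls were cells with TRAIL plus DMSO for no effect and medium-only wells lacking cells for full effect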
CF NFkB inh – blocks PAF-induced NF-kB reporter in cystic fibrosis cells; KKLEB NF-kB-GFP reporter, GFP fluorescence overnight; inhibition, % at 5 µM; hit rate 0.86% among 360,000; AID 588850;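 active = at least 50% inhibition at 5 µM, scaled per plate between neutral and stimulator controls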;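 note: PAF is a Pseudomonas aeruginosa culture filtrate used as stimulus; plate controls were PAF-stimulated DMSO wells for no effect and unstimulated DMSO wells for full effect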
Peg3 prom inh – reduces Peg3 promoter-driven luciferase expression in HeLa; inhibition, % at 20 µM; hit rate 1.7% among 360,000; AID 588405; HeLa PEG-Prom luciferase reporter, luminescence, overnight;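 active = inhibition of at least 50% at 20 µM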
PPC-1 tox – kills PPC-1 cells; shares compounds with PPC-1+TRAIL kill; PPC-1 viability, ATPlite luminescence, overnight; cytotoxicity, % at 5 µM; hit rate 50% among 1,200; AID 1447;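 active = reconfirmed compounds whose average cytotoxicity reaches 50% or more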;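 note: 0% = DMSO-treated cells and 100% = wells holding medium but no cells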
* hit, by the source's call; . = no result given.

SMILES	HIF-2a block	KKLEB cytotox	TRAIL sens C8	PPC-1+TRAIL kill	CF NFkB inh	Peg3 prom inh	PPC-1 tox
CCn1c(CNC(=O)c2ccc(F)cc2)cc2ccccc21	-134.8	1.5	32.5	.	23.1	-89.7	.
COc1cccc(C(=O)/C=C/Nc2cccc(O)c2)c1	-103.2	-34.2	82.3*	85.1*	-14.4	-79.5	86.1*
O=C(O)CC(NC(=O)c1ccccc1NC(=O)c1ccccc1)C(=O)O (configuration not stated)	3.6	-16.2	-4.3	4.7	-7.5	8.2	3.3
COc1cccc(CC(=O)OCC(=O)NNC(=O)c2ccc(Br)cc2)c1	5.8	-17.9	-13.4	.	15.1	-1.5	.
CCCCN1C(=O)NC(c2ccc(OC)cc2)C(C(=O)OCc2ccccc2)=C1C (configuration not stated)	-8.9	7.8	4.8	.	-0.1	9.1	.
CCOC(=O)CSc1ncnc2c1cnn2-c1ccc(C)cc1	2.7	-2.0	6.3	28.1	5.6	-44.8	21.7
O=C(c1ccco1)N1CCN(c2ncnc3c2cnn3-c2ccccc2)CC1	-202.2	-4.7	-2.0	4.0	-17.8	-174.0	4.9
Cc1cc(/C=N/n2cnnc2)c(C)n1-c1ccc(Cl)cc1	3.9	-8.5	-0.3	18.9	20.9	5.5	.
COc1ccc(/C=C/C2=NN(C)C(=O)CC2)cc1	-206.7	-3.9	53.5*	52.9*	-10.6	-175.6	48.4
CCOc1ccc(C(=O)Nc2cc(C)on2)cc1	-149.4	4.3	63.7*	47.0	-3.6	-90.5	50.5*
COc1ccc(CNC(=O)COC(=O)CCCOc2ccc(Cl)cc2Cl)cc1OC	31.4	4.6	23.0	18.9	6.1	-1.9	.
COc1cc(OC)c2ccc(=O)oc2c1C(CCN1CCCC(C)C1)c1ccc(N(C)C)cc1 (configuration not stated)	-6.2	-0.4	4.3	6.3	14.5	-12.5	.
CCc1ccc(C(=O)Nc2nnn(CC)n2)cc1	-32.4	-20.2	65.5*	63.4*	1.3	-2.3	56.9*
O=C(Nc1nc2cc3c(cc2s1)OCCO3)c1ccncc1	-241.9	3.6	38.7	38.1	-13.3	-310.6	43.7
CCCCNC(=O)CCC(=O)Nc1ccc2nc(N3CCC(C)CC3)cc(C)c2c1	-115.1	2.7	-6.9	-0.7	-19.5	-85.4	8.1
Clc1ccc(-c2nnc(SCc3ccon3)o2)c(Cl)c1	-131.2	1.5	48.2*	44.0	3.7	-110.7	39.0
CN(C)CCNC(=O)c1cccc(-c2cnc3c(NC=O)cc(-c4ccc(F)cc4)cn23)c1	22.6	-4.9	-20.3	.	-9.1	40.3	.
COc1ccc(O)c(C(=O)CC(=O)c2ccc(F)cc2)c1	10.1	-31.0	80.1*	79.5*	-11.5	-12.7	75.4*
CCc1ccccc1N(CC(=O)Nc1cccc(N(C)S(C)(=O)=O)c1)S(C)(=O)=O	6.3	-4.5	1.0	8.6	9.5	15.8	17.5
COCCCN1CCN(C2Cc3ccccc3Sc3ccc(Cl)cc32)CC1 (configuration not stated)	5.9	-23.0	12.9	9.8	30.1	18.8	.
O=C(O)c1ccc2c(c1)C(=O)N(c1cccc(-c3nc4ccccc4s3)c1)C2=O	-55.6	9.4	49.3	39.0	0.9	-56.8	36.6
COc1ccc([C@H]2N[C@]3(CCCN(Cc4ccc(Cl)cc4)C3=O)[C@H]3C(=O)N(Cc4ccccc4)C(=O)[C@@H]23)cc1	7.2	-8.6	-4.3	.	-13.0	8.6	.
ClCc1ncc(-c2ccc(Cl)cc2)o1	12.1	-1.1	0.8	18.0	5.9	17.3	17.1
CCOc1cc(/C=N/Nc2nn3cnnc3c3ccccc23)ccc1O	-166.2	-19.8	73.5*	56.1*	23.3	-89.7	58.7*
CCN(CC)C(=O)CN(c1ccc(F)c(Cl)c1)S(C)(=O)=O	11.8	-6.1	-9.0	-0.8	9.2	5.0	12.3
SMILES	HIF-2a block	KKLEB cytotox	TRAIL sens C8	PPC-1+TRAIL kill	CF NFkB inh	Peg3 prom inh	PPC-1 tox
Fc1ccc(-c2cnn3c(-c4ccncc4)ccnc23)cc1	-154.5	-14.7	54.3*	29.6	11.8	-125.3	20.5
Nc1cccc(-c2nc3ccccc3s2)c1	-66.7	-1.9	51.2*	35.5	-16.9	-134.9	38.8
CCN(CC(=O)Nc1ccc(NC(C)=O)cc1)C(=O)c1cccc(S(=O)(=O)N2CCCC2)c1	11.7	-13.9	4.3	.	8.1	14.5	.
COc1ccc(CNCc2ccc(C(F)(F)F)cc2)cc1OC	17.2	-5.8	-15.4	.	-8.7	14.1	.
Cc1ccc(C)c(NC(=O)CN2C(=O)C3CC=CCC3C2=O)c1 (configuration not stated)	9.1	4.7	-11.3	.	-2.5	-11.1	.
CCOc1ccc(-c2nc3ccccc3c(=O)o2)cc1	-201.3	-5.0	68.0*	54.4*	-36.0	-211.7	56.4*
COc1ccc2c(c1)CCc1c(C(=O)NCc3ccco3)noc1-2	-323.6	-11.6	2.3	15.9	-4.1	-289.1	11.1
COc1cccc(CN(C)C(=O)COc2cccc3c2OC(C)(C)C3)c1OC	8.6	-4.2	-16.7	.	-4.2	6.3	.
COc1ccc(-c2nsc3c(N4CCCCC4)ncnc23)cc1	59.8*	-62.0*	84.9*	78.6*	-26.4	48.9	77.9*
O[C@H]1CN(CC2CCCCC2)[C@@H](c2ccc(Cl)cc2)C[C@@H]1n1cc(-c2ccc(F)cc2)nn1	-11.9	-0.7	25.6	.	32.6	34.6	.
CC(=O)Nc1ccc(NC2=C/C(=N/S(=O)(=O)c3cccs3)c3ccccc3C2=O)cc1	18.5	-32.3	83.6*	73.3*	80.8*	14.8	74.5*
NC(=O)c1ccccc1N/C=C/C(=O)c1ccc(Cl)cc1	-68.2	-44.6	87.8*	84.0*	-20.4	-115.7	84.0*
CSCCC(C(=O)Nc1c(C)cccc1C)N1CCN(c2ccc(F)cc2)CC1 (configuration not stated)	-2.2	-16.3	-0.1	.	6.3	10.2	.
Cc1ccc2sc(NC(=O)CSc3nc(C)cc(C)c3C#N)nc2c1	-210.7	-23.3	69.8*	65.0*	-9.8	-274.9	62.2*
O=C(/C=C/c1ccc(O)cc1)c1ccc(NC2=C(N3CCCCC3)C(=O)c3ccccc3C2=O)cc1	-62.2	-15.1	28.6	69.7*	54.8*	-46.0	57.9*
Cc1ccc(C(=O)OCC(=O)NC(=O)NCc2ccccc2)cc1C	4.1	2.7	-2.3	.	4.0	-16.9	.
CC(C)(C)C1=C(C#N)C(c2cc3c(cc2Br)OCO3)C(C#N)=C(N)O1 (configuration not stated)	9.5	-2.6	-6.8	-9.7	5.5	2.0	4.2
Cc1ccc(/C=C/C(=O)C2C(=O)c3ccccc3C2=O)cc1	-83.1	-36.0	85.1*	94.8*	-1.5	-72.6	94.1*
COc1cccc(CSc2nc3ccncc3[nH]2)c1	-183.5	-19.6	85.9*	83.2*	2.6	-182.3	80.7*
O=c1c2c(-c3ccccc3)csc2nc2c3ccccc3c(NCCN3CCOCC3)nn12	-100.6	-9.6	72.4*	-6.0	-18.0	107.8*	6.0
CC(Oc1cccc(Cl)c1)C(=O)Nc1cc(=O)n(C)c(=O)n1C (configuration not stated)	17.1	0.7	-14.8	1.6	-1.3	11.4	-2.6
Cc1ccc(C)c(N2N=C(C(=O)OCC(=O)N(C)c3ccccc3)CCC2=O)c1	9.1	9.4	-5.1	.	0.7	4.2	.
